# This is a sample that favours compounds with a hit; in the whole collection about 4.3% have one here.
# GRIN3A LBD mod – modulates the human NR3A ligand-binding domain. Tm shift relative to glycine control, % at 25 µM. NR3A LBD differential scanning fluorimetry, Tm shift; 0% = protein alone, 100% = glycine-bound protein. hit rate 2.5% among 340,000;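 active = melting temperature shift of at least 10% of the positive control shift, at one fixed dose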
# ADAM10 inh – inhibits human ADAM10; O14672; recombinant ADAM10, EDANS/DABCYL FRET peptide cleavage, 3 h; inhibition, % at 7 µM; hit rate 0.62% among 370,000; AID 720582;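 active = inhibition above a per-campaign cutoff equal to the mean of compounds falling between control-based bounds plus 3 SD, cut at about 20% in these data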
# FAS-TE inh – FAS thioesterase (human) inhibition; hit rate 0.67% among 360,000; P49327; recombinant FAS-TE, OMFH fluorogenic substrate, fluorescence endpoint; inhibition, % at 15 µM;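 active = compounds whose normalised, plate-corrected inhibition of enzyme fluorescence in the single-dose primary screen is 50% or more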
# ADAM17 inh – inhibits human ADAM17. recombinant ADAM17, EDANS/DABCYL FRET peptide cleavage. P78536. inhibition, % at 6.95 µM. hit rate 0.83% among 370,000;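 active = inhibition above the mean of compounds lying between control limits plus 3 SD, set per campaign, cut at about 8.5% in these data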
# sPLA2-III inh – Inhibits HGIII-sPLA2 liposome hydrolysis, primary screen; Q9NZ20; QFRET BODIPY PC-A2 liposome hydrolysis, fluorescence; inhibition, % at 12.2 µM; hit rate 0.56% among 370,000; AID 743126;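 active = inhibition above mean plus 3 SD of compounds lying within the high and low control bounds, cut at about 19% in these data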
# ADAM10 confirm – human ADAM10 inhibition, confirmation | shares compounds with ADAM10 inh | ADAM10 QFRET peptide cleavage, EDANS fluorescence | inhibition, % at 6.95 µM | hit rate 1% among 2,100 | AID 743208;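 active = inhibition above about 20% chosen separately for each screening run, limit read from the data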
# ADAM17 counter – counter-screen for ADAM10 exosite inhibitors: inhibitors of human ADAM17; shares compounds with ADAM10 inh; ADAM17 QFRET peptide cleavage, EDANS fluorescence; inhibition, % at 6.95 µM; hit rate 0.5% among 2,100;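 active = mean triplicate inhibition above the solvent-only control wells' mean plus 3 SD, cut at about 12% in these data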
# Numbers stand for hits; – = inactive; · = not tested or not shown.
SMILES,GRIN3A LBD mod,ADAM10 inh,FAS-TE inh,ADAM17 inh,sPLA2-III inh,ADAM10 confirm,ADAM17 counter
Cc1nc2cc(NC(=O)c3ccc(Cl)cc3)ccc2n1C,–,22.9,–,–,–,–,–
C#CC1(O)CCCC2C3CCC4CC(OC(C)=O)CCC4(C)C3C(=O)CC21C (configuration not stated),–,23.9,–,–,–,–,–
OC(c1ccccc1)(c1nc(-c2ccc(Cl)cc2)cs1)C(F)(F)F (configuration not stated),·,22.7,–,–,–,–,–
CCN1C(=O)[C@H]2[C@@H](c3ccc(-c4ccccc4)cc3)N[C@@](Cc3ccccc3)(C(=O)OC)[C@H]2C1=O,–,–,–,–,–,·,·
CCn1c(=O)n(CC(=O)N2CCN(C(C)=O)CC2)c(=O)c2ccccc21,·,–,·,–,–,·,·
O=C(N[C@@H](Cc1ccccc1)C(=O)OCc1ccccc1)c1nc[nH]c1C(=O)N1CCc2ccccc2C1,–,19.8,–,9.3,–,–,–
CCc1ccc(NC(=O)c2ccc(F)c(S(=O)(=O)N(CC)c3ccccc3)c2)cc1,–,20.2,–,–,–,–,–
CCC(C)C(NC(=O)OC(C)(C)C)C(=O)NC(Cc1ccccc1)C(=O)OC (configuration not stated),–,–,–,–,–,·,·
CCOC(=O)C1(C(=O)OCC)Cc2c([nH]c3ccccc23)[C@]2(N1)C(=O)N(C)c1ccc(Br)cc12,·,25.3,·,12.3,–,–,–
Cc1cccc(-c2noc(Cc3ccc(Cl)cc3)n2)c1,–,20.3,–,–,–,–,–
CCOC(=O)C1(CC2CCCCO2)CCN(C(=O)Nc2ccc(SC)cc2)CC1 (configuration not stated),–,–,–,–,–,·,·
COC(=O)c1cc2c(c3c4cc(F)ccc4n(S(=O)(=O)c4ccc(C)cc4)c13)C(=O)N(Cc1ccccc1OC)C2,·,–,·,–,–,·,·
COc1ccccc1C(=O)Nc1ccc(C)cc1C(=O)c1ccccc1,–,21.5,–,–,–,–,–
COc1ccc(CNCC#Cc2cccnc2)c(OC)c1,·,–,·,–,–,·,·
Cc1csc(NC(=O)c2cccc(Cn3nc(C)c(Br)c3C)c2)n1,–,20,–,–,–,–,–
Cc1ccc(CNC(=O)O[C@H]2CC[C@@]34CCCN3C(=O)CCC[C@H]4[C@H]2C)cc1,·,–,·,–,–,·,·
CNc1nc2cc([N+](=O)[O-])c([N+](=O)[O-])cc2nc1NC,–,–,–,–,–,·,·
COC(=O)C[C@@H]1CC[C@H]2[C@H](COc3ccc(NC(=O)c4cccc(C(F)(F)F)c4)cc3C(=O)N2C)O1,·,–,·,–,–,·,·
O=C(Nc1ccc(F)cc1)c1cccc(C(=O)Nc2ccc(F)cc2)c1,–,–,–,–,–,·,·
Cc1occc1C(=O)N/N=C/c1ccc(OCc2ccccc2)cc1,34.6,20.7,–,–,–,–,–
CCOC(=O)C1=NOC(C(=O)NC2CCCC2)(C(=O)c2ccc(OC)cc2)C1 (configuration not stated),·,–,·,–,–,·,·
CCOC(=O)c1c(NC(=O)CSc2nnnn2C)sc(C)c1-c1ccc(C)cc1,–,25.8,–,–,–,–,–
COc1ccc(NC(=O)c2cc3n(n2)C(C(F)(F)F)CC(c2ccc4c(c2)OCO4)N3)cc1OC (configuration not stated),–,·,–,·,·,·,·
C[C@@H]1CN([C@@H](C)COC(=O)C(C)(C)C)C(=O)c2cc(NC(=O)Nc3ccccc3)ccc2O[C@@H](C)CCCCO[C@H]1CN(C)S(=O)(=O)c1ccc(F)cc1,·,25.0,·,–,–,–,–
Cc1cc(Nc2ccccc2)n(-c2nc3ccccc3[nH]2)n1,–,20.9,–,–,–,–,–
CCOc1ccc(CCN2C(=S)N([C@@H](Cc3ccc(O)cc3)CN3CCC[C@@H]3CN3C(=S)NC[C@@H]3CC(C)C)C[C@@H]2Cc2ccccc2)cc1,·,21.0,–,–,–,–,–
CCN(CC)C(=O)CC[C@@H]1CC[C@]2(CCCN(Cc3nccs3)C2)O1,·,–,·,–,–,·,·
N#Cc1cccc(-c2csc(C(O)(c3ccccc3)C(F)(F)F)n2)c1 (configuration not stated),·,20.4,–,–,–,–,–

# Screening data: PubChem, several laboratories
